Only some compounds are listed: those with a hit (about 19% of all), similar ones and a draw of the others.
CHX counter: counter-screen for Shiga toxin inhibitors: cycloheximide protein synthesis inhibition | cell reporter, cycloheximide protein synthesis inhibition counterscreen | max response, % | 12% of 300,000 active | AID 2314; in the data active = max response mostly above about 13%, no sharp cut-off; inactive = mostly below about 14%; also: read at 38.3 µM for the half of the compounds with a filed dose; 0% is about no effect
Shiga toxin inh: Shiga toxin inhibition; AID 2315; inhibition, % at 38.7 µM; Vero cells, Shiga toxin protein synthesis inhibition reporter; 9.2% of 290,000 active; in the data active = inhibition mostly above about 28%, no sharp cut-off; inactive = mostly below about 43%; also: 0% is about no effect
Pf growth 48h: P. falciparum growth inhibition at 48 hours (one generation); P. falciparum luciferase growth in erythrocytes, 48 h; Potency, µM (highest dose often 28.7 µM), without a hit: at the top dose activity change, negative = inhibition, actives largely listed as inhibitors; 5.9% of 310,000 active; also: potency is read from the fitted curve at half-maximal effect; % is scaled to controls: 0 for no effect and ±100 for the full control effect
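Cell-based growth assay: transgenic P. falciparum expressing firefly luciferase, cultured in red cells within RPMI 1640 containing 0.5% w/v Albumax, 24 mM bicarbonate and gentamycin. A drop in luciferase activity indicates inhibition.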
Pf growth 96h: P. falciparum growth inhibition at 96 hour, primary screen for plastid delayed-death inhibitors | P. falciparum luciferase reporter growth, 96 h | Potency, µM (titrated, usually from 28.7 µM), inactives show at the top dose activity change, negative = inhibition, actives largely listed as inhibitors | 6.9% of 320,000 active; also: potency is read from the fitted curve at half-maximal effect; % is scaled to controls: 0 for no effect and ±100 for the full control effect
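Delayed-death screen, second-generation endpoint: infected erythrocytes, 2% hematocrit, 0.05% parasitemia final; 96 hours at 37 C, 5% CO2; luciferase detection reagent; luminescence decrease equals reduced growth.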
AMA1-RON2 inh: disrupts binding of P. falciparum AMA1 to RON2 | AlphaScreen AMA1-biotinylated RON2 peptide binding | Potency, µM (doses to about 58.2 µM), for inactives: at the highest dose activity change, negative = inhibition, actives largely listed as inhibitors | 0.2% of 360,000 active | AID 720542;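 also: potency is read from the fitted curve at half-maximal effect; 0% = vehicle wells and -100% = peptide control; nearly all actives have a fitted effect of over 45% in size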
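AMA1 (3D7) with his tag at 25 nM final met compounds first, then biotinylated RON2 peptide at 25 nM; detection used donor plus acceptor beads, 10 µg/mL apiece, read by AlphaScreen after 30 min at room temperature.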
SARS PLpro yeast: blocks SARS-CoV papain-like protease in a yeast assay; S. cerevisiae expressing SARS-CoV PLpro, growth rescue; Potency, µM (doses to about 32.9 µM), for inactives: top-dose activity, positive = growth rescue, most hits filed as activators; 0.19% of 330,000 active; calls by dose curve; also: potency is read from the fitted curve at half-maximal effect; 0% is about no effect; nearly all actives have a fitted effect of over 55% in size
* = called active by the depositor; ? = inconclusive; . = not tested or not shown; [ ] = another dose, or the depositor's remark. Unless noted, calls follow the shape of the dose curve; as a rule, active = well fitted curve in the direction sought with a large enough effect; inconclusive = small, poorly fitted or top-dose-only effect, or another doubt; inactive = no such curve, though single readings can be large; an effect the other way counts as inactive or inconclusive.

SMILES	CHX counter	Shiga toxin inh	Pf growth 48h	Pf growth 96h	AMA1-RON2 inh	SARS PLpro yeast
CC1CCN(C2=C(NS(=O)(=O)c3ccc(Cl)cc3)C(=O)c3ccccc3C2=O)CC1	22*	85*	7.4µM*	1.5µM*	?	-28%
CCOC(=O)N1CCC(NC(=O)c2cc(COc3c(C)cccc3C)on2)CC1	14*	9	?	-29%	-2%	13%
Nc1c(C(=O)Nc2ccc3c(c2)OCCO3)nnn1Cc1ccc(F)cc1	.	.	59%	98%	3%	0%
CCOC(=O)CC1(C)Sc2ccccc2N1S(=O)(=O)c1ccc(C)cc1 (stereo not drawn)	.	.	.	.	18%	.
COc1ccc(-c2c(C)nn3c(N)c(C#N)cnc23)cc1OC	15	-5	0.41µM*	0.33µM*	18%	1%
COc1ccccc1OC(C)C(=O)Nc1nc(-c2ccc(S(=O)(=O)N3CCOCC3)cc2)cs1 (stereo not drawn)	-2	-17	?	12µM*	-3%	-8%
C[C@@H](NC(=O)c1[nH]cnc1C(=O)Nc1ccon1)c1ccccc1	.	.	?	?	144%	-3%
CCCN(CCC)CCCNC(=O)c1cc2cc3ccc(OC)cc3nc2o1	2	-12	?	-1%	10%	3%
O=C(CSc1nc(=O)n(CCCN2CCOCC2)c2c1CCCC2)Nc1ccc(F)cc1	.	.	0%	-12%	0%	3%
CC(=O)Nc1ccccc1-c1nnn(CC(=O)Nc2ccc3c(c2)OCCO3)n1	24*	45	3%	26%	18%	-3%
c1ccc(CN2CN=C(Nc3nc4ccccc4s3)NC2)cc1	6	-14	.	56%	0%	-5%
C=C(C)COc1ccc(-c2nc(N)ncc2-c2ccc(OC)cc2)c(O)c1	-6	-2	?	-6%	.	-4%
CCCC(O)(c1ccc(Br)cc1)C(CN1CCOCC1)c1ccc(Cl)cc1 (stereo not drawn)	1	-11	2.3µM*	39%	-21%	-1%
Cc1ccnc(NC(=O)CCC(=O)N(CC(=O)NCCc2ccccc2)Cc2ccco2)c1	5	19	?	?	-2%	-1%
COC(=O)CSc1ccc(-c2nc3ccc(C)cc3[nH]2)cn1	20*	13	.	-27%	-9%	-11%
O=C1C(Br)=C(c2ccccc2)C(c2ccccc2)=C1c1ccccc1	.	.	.	.	-11%	.
CC(=O)c1c(C)[nH]c(C(=O)OCc2ccccc2F)c1C	46*	95*	223%	208%	-6%	0%
COc1ccccc1CC(=O)Nc1ccc2c(c1)C(=O)NC2=O	-3	-11	8%	?	11%	1%
COc1ccc(OC)c(NC(=O)CCc2c[nH]c3ccccc23)c1	3	-11	4%	13%	-16%	-8%
Cc1ccc(C)c(N2CCN(C(=O)C3CCN(S(=O)(=O)c4cccc5nsnc45)CC3)CC2)c1	-2	-6	?	50%	-8%	-3%
COc1nc(NCCO)nc(Nc2ccccc2F)n1	34*	83*	125%	?	3%	-1%
COC(=O)N1CCCc2cc(C)ccc21	-2	-7	15%	49%	4%	0%
CCOC(=O)c1cc(NC(=O)N(CC)C2CCCCC2)c(C)nc1C	8	5	1%	-1%[5.75 µM]	2%	14µM*
COc1ccc(/C=C2\CCCC(C(=O)C(F)(F)F)=C2O)cc1	19	26	47%	.	-8%	7%
Cc1ccc(S(=O)(=O)N/N=C\c2ccc3c(c2)OCO3)cc1	16*	41	-2%	8%	-1%	-4%
SMILES	CHX counter	Shiga toxin inh	Pf growth 48h	Pf growth 96h	AMA1-RON2 inh	SARS PLpro yeast
Cc1ccc(CCCNC(=O)C2CCC(=O)N(Cc3cccc(F)c3)C2)cc1 (stereo not drawn)	14*	-2	?	7%	2%	-1%
CC(=O)c1ccc(NC(=O)CSc2ccc(-c3ccc(-n4cccn4)cc3)nn2)cc1	.	.	14%	45%	0%	2%
Cc1noc(NS(=O)(=O)c2ccc(N/C=C\C(=O)c3ccncc3)cc2)c1C	-3	-5	.	?	-10%	0%
CC(C)(C)c1ccc(S(=O)(=O)Nc2ccc(C(O)(C(F)(F)F)C(F)(F)F)cc2)cc1	.	.	.	.	3%	.
COc1ccc(C(=O)Nc2ccc(NC(=O)C3CC3)nc2)cc1	-6	-8	9%	10µM*	15%	4%
CCCCSc1nc(NCc2ccco2)c2c3c(sc2n1)COC(C)(C)C3	44*	70*	10µM*	?	-8%	-10%
N#Cc1ccc(NC(=S)/N=C(\N)c2ccccc2)cc1	.	.	.	.	98%	.
O=C(NCc1ccc(Cl)s1)c1cc(COc2c(F)cccc2F)on1	-1	8	36%	?	-7%	-1%
N#Cc1nc(-c2ccc(OCc3ccc(Cl)cc3)cc2)oc1N1CCOCC1	-7	-14	23%	10µM*	-5%	?
CC1CCc2cc(F)ccc2N1S(=O)(=O)c1ccc(F)cc1 (stereo not drawn)	-3	-5	-9%	?	-2%	8.9µM*
CCS(=O)(=O)C1=NN2C(=N)/C(=C\c3ccc(SCc4ccco4)o3)C(=O)N=C2S1	8	-6	-26%	-35%	-7%	-1%
CCOc1ccc(/C=N/NC(=S)NC2CC3CCC2C3)cc1 (stereo not drawn)	3	11	?	?	40%	0%
CC1CCN(c2ccc(NC(=O)c3ccc([N+](=O)[O-])o3)cc2)CC1	.	.	?	-6%	?	-18%
CCN(CC)CCCN(C(=O)c1cccc(C)c1)c1nc(-c2ccc(OC)cc2)cs1	-9	.	?	4.1µM*	-6%	-8%
O=C(O)CSc1nc2ccc(C(=O)c3ccccc3)cc2[nH]1	-4	-2	16%	?	-3%	4%
Cc1ccc(OCCNC(=O)c2ccccc2F)cc1	21*	40*	-5%	-5%	2%	1%
CCN(C(=O)CN1C(=O)NC2(CCCC2)C1=O)c1nc2c(C)cccc2s1	.	.	.	.	-9%	.
O=C(Nc1nnc(-c2ccco2)o1)c1ccc(Cl)cc1	29*	42*	-26%	0%	72%	-4%
Cc1ccc(S(=O)(=O)n2nc(OC(=O)c3ccccc3F)cc2N)cc1	-2	-10	10%	12µM*	19%	0%
COc1ccc2[nH]c3ccccc3c2c1	32*	58	9%	.	-5%	-17%
CC(NC(=O)CN1C(=O)c2ccccc2C1=O)c1ccccc1 (stereo not drawn)	1	-4	-27%[0.00184 µM]	?	11%	1%
Cn1cccc1C(=O)Nc1nc(-c2ccccn2)cs1	51*	83*	?	15µM*	-9%	-39%
Cc1cc(=O)oc2c1c(C)nn2-c1ccc(Br)cc1	1	-8	-28%	2.9µM*	-2%	1%

Screens (PubChem BioAssay)
